According to PubChem BioAssay (NCATS):
Results filed as inconclusive are left out. Calls of active or inactive are those of the source. Calls follow the shape of the full dose curve.

biological target: Peroxisome proliferator-activated receptor delta (Homo sapiens) (UniProt Q03181); experiment: qHTS assay for small molecule agonists of peroxisome proliferator-activated receptor delta signaling (AID 588534); settings: HEK293T PPARdelta-UAS-bla, beta-lactamase ratio, 18 h; series mostly up to 76.7 µM
Description: NIH Chemical Genomics Center [NCGC] U.S. Environmental Protection Agency [EPA] National Institutes of Environmental Health Sciences [NIEHS] National Toxicology Program [NTP] NCGC Assay Overview The Peroxisome proliferator-activated receptors (PPARs) are lipid-activated transcription factors of the nuclear receptor superfamily with three distinct subtypes namely PPAR alpha, PPAR delta (also called PPAR beta) and PPAR gamma. All these subtypes heterodimerizes with Retinoid X receptor (RXR) and have different physiological functions. […] This role of PPAR delta implicates the potential use of its ligands in the treatment of metabolic disorders.
Compounds were screened in a titration series in 1536-well format. […] Concentration-response titration points for each compound were fitted to the Hill equation yielding concentrations of half-maximal stimulation (EC50) and maximal response (efficacy) values. qHTS protocol for PPAR-delta beta-lactamase assay in agonist mode [Step] [Parameter] [Value] [Description] 1. Reagent; 6 uL; 4000 cells/well 2. Incubation; 37 C for 5 hrs 3. Compounds; 23 nL; 0.59 nM to 92 uM 4. […] Incubation; 37 C for 18 hrs 6. Detection reagent; 1 uL of CCF4-dye 7. Incubation; RT for 2 hrs 8. Detection; Fluorescence; Envision plate reader

Peroxisome proliferator-activated receptor delta (Homo sapiens), sequence (Q03181 whole entry, looked up): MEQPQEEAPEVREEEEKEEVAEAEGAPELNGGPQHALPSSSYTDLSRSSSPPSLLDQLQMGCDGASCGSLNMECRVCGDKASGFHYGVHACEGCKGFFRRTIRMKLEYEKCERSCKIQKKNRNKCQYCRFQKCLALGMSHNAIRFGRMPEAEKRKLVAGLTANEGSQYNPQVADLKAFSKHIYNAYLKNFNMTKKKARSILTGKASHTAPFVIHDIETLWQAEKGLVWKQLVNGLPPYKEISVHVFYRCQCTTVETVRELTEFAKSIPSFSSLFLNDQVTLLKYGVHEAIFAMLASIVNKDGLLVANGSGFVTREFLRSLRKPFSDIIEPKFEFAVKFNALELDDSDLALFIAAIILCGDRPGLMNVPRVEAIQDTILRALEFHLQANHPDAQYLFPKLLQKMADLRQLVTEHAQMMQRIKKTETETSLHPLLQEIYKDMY

SMILES | outcome
CCCCCCCC(=O)OCC(COC(=O)CCCCCCC)OC(=O)CCCCCCC | inactive
O=C1c2c(O)cccc2Cc2cccc(O)c21 | inactive
O=C(c1ccccc1)C(O)c1ccccc1 (stereo not given) | inactive
CC(C)(Oc1ccc(Cl)cc1)C(=O)O | inactive
Nc1nc(Cl)nc2c1ncn2[C@H]1C[C@H](O)[C@@H](CO)O1 | inactive
O=C(O)/C=C\C(=O)O | inactive
Nc1ccc(S(=O)(=O)c2ccc(N)cc2)cc1 | inactive
O=P1(N(CCCl)CCCl)NCCCO1 (stereo not given) | inactive
O=C1c2ccccc2C(=O)c2ccccc21 | inactive
CCCCCCCCCCCCCCCCCCO | inactive
NCCc1ccc(O)cc1 | inactive
Oc1ccccc1 | inactive
COc1c2occc2cc2ccc(=O)oc12 | inactive
O=C(O)CCCc1ccc(N(CCCl)CCCl)cc1 | inactive
CCCCC(CC)COC(=O)c1ccccc1O (stereo not given) | inactive
Nc1ccccc1 | inactive
O=C(OCc1ccccc1)c1ccccc1 | inactive
Cc1noc(NS(=O)(=O)c2ccc(N)cc2)c1C | inactive
CCOC(=O)CC(SP(=S)(OC)OC)C(=O)OCC (stereo not given) | inactive
COP(=S)(OC)Oc1ccc(SC)c(C)c1 | inactive

SMILES | outcome
Cc1cc(C)nc(NS(=O)(=O)c2ccc(N)cc2)n1 | inactive
Cc1nnc(NS(=O)(=O)c2ccc(N)cc2)s1 | inactive
Nc1nc(N)nc(NC2CC2)n1 | inactive
CCOP(=S)(OCC)Oc1ccc2c(C)c(Cl)c(=O)oc2c1 | inactive
Nc1ccc(S(N)(=O)=O)cc1 | inactive
Nc1ccc(C(=O)O)cc1 | inactive
COP(=S)(OC)Oc1cc(Cl)c(Cl)cc1Cl | inactive
Cc1cc(=O)[nH]c(=S)[nH]1 | inactive
CC(=O)Nc1ccccc1 | inactive
CC(C)Cc1ccc(C(C)C(=O)O)cc1 (stereo not given) | inactive
CC(C)NC(C)C | inactive
CCCCOC(=O)c1ccc(O)cc1 | inactive
COP(=S)(OC)SCN1C(=O)c2ccccc2C1=O | inactive
Oc1cccc(O)c1 | inactive
CCCC(O)C(CC)CO (stereo not given) | inactive
C=CCc1ccc(O)c(OC)c1 | inactive
Cc1ccc(C(C)C)c(O)c1 | inactive
O=C(O)CCCCC1CCSS1 (stereo not given) | inactive
C[C@]1(O)CC[C@H]2[C@@H]3CCC4=CC(=O)CC[C@]4(C)[C@@]3(F)[C@@H](O)C[C@@]21C | inactive
Nc1ccc([As](=O)(O)O)cc1 | inactive
